Activity calls are given as the source filed them. Rule for the calls: active = hit-call score of the fitted dose curve at least 0.9, where 1 is the maximum; inactive = score below 0.9.

Read-out in this experiment: Cytochrome P450 (CYP2B6), CYP2B6 (gene 1555)
The experiment can be described thus: LTEA_HepaRG_CYP2B6: Life Technologies and Expression Analysis (LTEA) Assay for Cytochrome P450 (CYP2B6) using HepaRG (AID 2283481). The note with it: mRNA level, 48 h; actives raise or lower the signal. As to the method: LTEA_HepaRG is a cell based, multiplexed-readout assay that uses HepaRG, a human liver cell line, with measurements taken at 48 hours after chemical dosing on a 96-well plate.LTEA_HepaRG_CYP2B6 is one of 102 assay component(s) measured in the LTEA HepaRG cell culture assay. It is a marker of NR mediated metabolism.Data from the assay component LTEA_HepaRG_CYP2B6 was analyzed into 1 endpoint. This assay endpoint, LTEA_HepaRG_CYP2B6, was analyzed with bidirectional fitting relative to DMSO as the negative control and baseline of activity. Using a type of inducible reporter, measures of mRNA induction for gain or loss-of-signal activity can be used to understand regulation of transcription factor activity. To generalize the intended target to other relatable targets, this assay endpoint is annotated to the cyp intended target family, where the subfamily is xenobiotic metabolism.
A total of 1060 chemcials from the ToxCast library were tested in eight-point concentration-response experiments. Cell culture and cytotoxicity assays were conducted at Thermo Fisher Scientific's Custom Services facility (Madison, WI). A single lot of human HepaRG cells (Thermo Fisher Scientific, Frederick, MD) was used for the cell culture experiments. 96-well format collagen type I coated plates of human HepaRG cells were prepared using established methods. Briefly, cryopreserved HepaRG cells were thawed, plated at a density of approximately 100,000 cells/well in HepaRG Thaw, Plate, and General Purpose media (HPRG770, Thermo Fisher Scientific), and incubated for 48 hours. 0.5% DMSO was selected as vehicle control to balance the requisite need of DMSO in HepaRG cultures to maintain differentiation (for example, baseline metabolism, proportions of hepatocytes vs. cholangiocytes), while enabling further hepatic receptor pathway activation (for example, PXR and CAR) in response to chemical exposure. 48 hours after plating, the culture medium was replaced with HepaRG Serum-Free Incudtion Media. Cells were exposed to each test chemical in duplicate and maintained in CO2 incubators for another 48 hours. Chemical plates were thawed to room temperature and 200x concentrations of treatment groups were prepared. 8-point conentration-reponse curves were made with the highest exposure at 100 uM, followed by half-log dilutions, all in 0.5% DMSO. Each test plate contained variouse controls, induction positive controls (1mM phenobarbital), cytotoxicity positive controls ([…] aflatoxin B1), vehicle controls (0.5% DMSO), and total lysis controls (0.5% DMSO). Cell morphology images were taken using an Essen IncuCyte FLR automated microscope, with six 96-well plates imaged in about 24 minutes. Images were captured and exported and JPEG files. Spent culture media was transfered to black-well plates for the LDH assay, and remaining media was sorted at -80 C for later use. Cells were treated with RLT buffer and frozen until shipped for gene expression analysis. Total RNA was isolated from the cell suspension in 75 uL of Buffer RLT (Qiagen, Germantown, MD 20874) by Quintiles/Expression Analysis (Durham, NC) using a custom isolation procedure. Total RNA from each plate well was transferred to a preamplification plate. Fluidigm's 96.96 Dynamic ArrayTM (Fluidigm, Amsterdam, the Netherlands) technology was used for gene expression analyses by quantitative reverse transcription polymerase chain reaction (qRT-PCR, performed by Quintiles/Expression Analysis, Durham, NC)89. Standard TaqManTM Assays (Applied Biosystems/ThermoFisher Scientific, Foster City, CA) were used to assess the expression of 93 genes selected based on their selectivity and sensitivity to important hepatic receptors known to be modulated by environmental chemicals; importance in human hepatocyte functionality; and hepatotoxicity. […]
Broadly, the AC50 is the concentration giving half of the maximal activity seen. In the case of `CN(Cc1cnc2nc(N)nc(N)c2n1)c1ccc(C(=O)N[C@@H](CCC(=O)O)C(=O)O)cc1`, the concentration at half-maximal activity (AC50) was 0.16 µM (active).
Take `OCC(CO)(CBr)CBr`: the call was inactive.
In the case of `CCCCCCCCCCCCCCC`, the AC50 was 5.89 µM (active).
`CC(=O)Nc1ccc(O)cc1`: the molecule was classed as inactive.
For `CCCCC=O`, the call was inactive.
As to `O=C1NS(=O)(=O)c2ccccc21`, the outcome was inactive.
Turning to `CCCCC(CC)C(=O)O` (configuration not stated), the outcome was inactive.
Regarding `Cc1[nH]nc2c1N=C(c1ccccc1Cl)c1cc([N+](=O)[O-])ccc1N2`, the AC50 is 8.93 µM (active).
In the case of `CCC(C)c1ccccc1O` (configuration not stated), the molecule was classed as inactive.
As for `N=C(N)c1ccc(OCCCCCOc2ccc(C(=N)N)cc2)cc1`, the AC50 was 3.74 µM (active).
Regarding `CCCCCCCCCCCCOS(=O)(=O)O`, the half-maximal activity concentration (AC50) is 94.1 µM (active).
In the case of `O=C(CCCN1CCC(O)(c2ccc(Cl)cc2)CC1)c1ccc(F)cc1`, the AC50 was 79.7 µM (active).
